The compounds below were run against AMP-activated protein kinase, AMPK (Homo sapiens) (UniProt P54646+O43741+P54619+Q9UGJ0+Q9Y478+Q13131+Q9UGI9) (assay: AMP-dependent Kinase enzyme assay. An in vitro enzyme assay that detects ADP turnover that is directly proportional to AMPK activity. This uses naive AMPK that is activated during the assay with MK-8722). Settings: 30 µM.
Format: functional
Parameters: scale not given: direction of the effect not stated beside the values
Work on `Cc1ncsc1C(=O)N(C)CCc1ccncc1` yielded a Percent Effect of 9.05%. Work on `O=C(O)c1ccc(F)c(S(=O)(=O)Nc2c(F)cccc2-n2cccn2)c1` yielded a Percent Effect of -4.66%. `Cn1cnc2c1C(COCc1cccnc1)N(Cc1ccccn1)CC2` (stereo not drawn) gave a Percent Effect of -12.6%. `Cc1cc(CN2CCCC(C)(CO)C2)ccc1F` (stereo not drawn) gave a Percent Effect of -7.31%. `CCS(=O)(=O)CC(=O)NC(c1ccc(F)cc1)C1CCCC1` (stereo not drawn) showed a Percent Effect of 132%. Work on `O=C(Nc1cccc(CN2CCOC2=O)c1)N1CCOCC1` yielded a Percent Effect of -4.85%. For `CC(C)c1cc(NC(=O)c2ccc(C(=O)NC(C)(C)C)cc2)[nH]n1`, the Percent Effect was 112%. With `CN(C)C(=O)CN1CCCCC1c1nc(N)ncc1-c1cccc(F)c1` (stereo not drawn) the Percent Effect was 1.75%. In the case of `CCN1CC(C(=O)NC(C)(C)CC(C)(C)C)CC1=O` (stereo not drawn), the Percent Effect was -0.778%. `CC(C)CS(=O)(=O)CC(=O)N(C)Cc1ccc(OC(F)F)cc1` was tested, and the Percent Effect was 4.52%. `Cc1ccc(C(=O)Nc2cn[nH]c2)cn1` showed a Percent Effect of 9.28%. `CSc1nccn1-c1cccc(C(=O)NCc2nnc(C)n2C)c1` gave a Percent Effect of -0.262%. Compound `CN(Cc1cnn(C)c1)C(=O)Cn1c(CS(C)(=O)=O)nc2ccccc21` has a Percent Effect of 3.77%. In the case of `CC1CN(Cc2nccn2C)CCN1c1ccc2nncn2n1` (stereo not drawn), the Percent Effect was -8.38%. In the case of `O=C(CCn1cccn1)N1CCN(CC(F)F)CC1`, the Percent Effect was -2.79%. In the case of `Cc1noc(C(C)C)c1C(=O)N1CCCN(Cc2cscn2)CC1`, the Percent Effect was -1.96%. `CS(=O)(=O)CCNC(=O)C1(c2cccc(Cl)c2)CCCCC1` was tested, and the Percent Effect was 0.793%. With `CCc1n[nH]c(C2CN(C(=O)c3ccsc3)CCO2)n1` (stereo not drawn) the Percent Effect was 6.15%. Compound `CN(C)C(=O)N1C[C@@H]2CC[C@H](C1)N(C(=O)CCCn1cncn1)C2` has a Percent Effect of 0.473%. `CN1CCN(C2CCN(CC(=O)NCC(F)(F)F)CC2)C1=O` was tested, and the Percent Effect was -9.09%. Compound `CN(C)S(=O)(=O)N1C[C@@H](Oc2ccccn2)[C@H]2OCCC[C@H]21` has a Percent Effect of 5.04%. `Cc1ccc(CC(=O)N2Cc3nccn3CC(CN(C)C)C2)cc1` (stereo not drawn) gave a Percent Effect of -4.31%. For `COc1cc(CNCc2ccnc(N3CCOCC3)c2)cc(Cl)c1OC`, the Percent Effect was -4.43%. With `CC(C)(C)OC(=O)NC(C)(C)c1noc(CN2CCCCC2)n1` the Percent Effect was -1.12%. Compound `Cc1cc(CC(=O)NCc2ccnc(OCC(F)(F)F)c2)no1` has a Percent Effect of 3.73%. Work on `Cc1nc(N2CCN(C(=O)C(C)(C)C)CC2)cc(-n2cnc(C)c2C)n1` yielded a Percent Effect of 2.15%. `Cc1ccc(-c2noc(CN3CCOC(Cn4cncn4)C3)n2)cc1` (stereo not drawn) was tested, and the Percent Effect was 0.576%. Work on `Cc1nc(C)n(CC2CCCN2CC(=O)NCCc2ccccc2)n1` (stereo not drawn) yielded a Percent Effect of 2.9%. Compound `Cn1c(C2CC2)nc2c1CCN(CC(=O)Nc1nncs1)C2` has a Percent Effect of 0.616%. Compound `CCc1csc(C2CCCN(C(=O)C3=NN(CC)C(=O)CC3)C2)n1` (stereo not drawn) has a Percent Effect of -3.68%. `Cc1nccc([C@H]2C[C@@H]3CCN(S(=O)(=O)N(C)C)C[C@H]3O2)n1` gave a Percent Effect of -3.13%. `CO[C@H]1CCN(c2ncccn2)[C@H]1Cc1ccccc1` was tested, and the Percent Effect was -1.1%. `CNc1cc(N2CCCC2CNCc2ccc(Cl)o2)ncn1` (stereo not drawn) was tested, and the Percent Effect was -2.54%. For `O=C(O)C(c1ccc2c(c1)OCO2)N1CCC(C(=O)N2CCCC2)CC1` (stereo not drawn), the Percent Effect was -3.95%. Compound `COc1ccc(CC(=O)N2CCCCC2Cn2cccn2)cc1OC` (stereo not drawn) has a Percent Effect of 1.89%. Compound `COCC(c1cccc(C(F)(F)F)c1)N(C)C(=O)c1cc(C)no1` (stereo not drawn) has a Percent Effect of 1.05%. In the case of `CNS(=O)(=O)CCCN1CCCC1c1cc(C)on1` (stereo not drawn), the Percent Effect was 1.65%. Work on `Cc1cc(C)n(CC2CCCN2CC(=O)NC2CCOCC2)n1` (stereo not drawn) yielded a Percent Effect of 1.94%. With `Cc1cc(C)n(-c2ccc(CNCc3ccc(OC(C)C)cc3)cn2)n1` the Percent Effect was -0.778%.

What follows are compounds tested against Sialic acid-binding Ig-like lectin 9 (Homo sapiens) (UniProt Q9Y336) (assay: Hs-Siglec9 ALPHAscreen SOP 20170721). Settings: 10 µM.
Sequence of Sialic acid-binding Ig-like lectin 9 (Homo sapiens) (Q9Y336 whole entry): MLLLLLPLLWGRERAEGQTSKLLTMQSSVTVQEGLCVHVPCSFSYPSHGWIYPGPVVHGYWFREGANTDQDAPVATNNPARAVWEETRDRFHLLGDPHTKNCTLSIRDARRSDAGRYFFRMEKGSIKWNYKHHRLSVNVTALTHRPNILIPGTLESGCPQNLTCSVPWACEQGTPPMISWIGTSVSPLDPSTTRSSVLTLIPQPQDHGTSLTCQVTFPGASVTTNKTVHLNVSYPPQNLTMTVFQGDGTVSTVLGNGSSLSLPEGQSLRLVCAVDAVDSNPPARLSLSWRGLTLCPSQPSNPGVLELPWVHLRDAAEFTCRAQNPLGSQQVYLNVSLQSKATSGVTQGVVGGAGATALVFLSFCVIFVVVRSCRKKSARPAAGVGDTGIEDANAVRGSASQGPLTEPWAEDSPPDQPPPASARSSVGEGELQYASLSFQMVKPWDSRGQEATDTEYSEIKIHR
Parameters: scale not given: direction of the effect not stated beside the values
In the case of `Cc1ncsc1C(=O)N(C)CCc1ccncc1`, the Percent Effect was 3.98%. Compound `O=C(O)c1ccc(F)c(S(=O)(=O)Nc2c(F)cccc2-n2cccn2)c1` has a Percent Effect of 12.6%. Compound `Cn1cnc2c1C(COCc1cccnc1)N(Cc1ccccn1)CC2` (stereo not drawn) has a Percent Effect of 2.61%. Work on `Cc1cc(CN2CCCC(C)(CO)C2)ccc1F` (stereo not drawn) yielded a Percent Effect of 1.4%. `CCS(=O)(=O)CC(=O)NC(c1ccc(F)cc1)C1CCCC1` (stereo not drawn) showed a Percent Effect of 2.49%. `O=C(Nc1cccc(CN2CCOC2=O)c1)N1CCOCC1` showed a Percent Effect of -10.5%. Work on `CC(C)c1cc(NC(=O)c2ccc(C(=O)NC(C)(C)C)cc2)[nH]n1` yielded a Percent Effect of -4.38%. `CN(C)C(=O)CN1CCCCC1c1nc(N)ncc1-c1cccc(F)c1` (stereo not drawn) showed a Percent Effect of -10.4%. `CCN1CC(C(=O)NC(C)(C)CC(C)(C)C)CC1=O` (stereo not drawn) was tested, and the Percent Effect was 22.8%. `CC(C)CS(=O)(=O)CC(=O)N(C)Cc1ccc(OC(F)F)cc1` was tested, and the Percent Effect was -5.18%. `Cc1ccc(C(=O)Nc2cn[nH]c2)cn1` gave a Percent Effect of 0.161%. With `CSc1nccn1-c1cccc(C(=O)NCc2nnc(C)n2C)c1` the Percent Effect was 12.6%. Work on `CN(Cc1cnn(C)c1)C(=O)Cn1c(CS(C)(=O)=O)nc2ccccc21` yielded a Percent Effect of -0.257%. Compound `CC1CN(Cc2nccn2C)CCN1c1ccc2nncn2n1` (stereo not drawn) has a Percent Effect of 12.5%. Work on `O=C(CCn1cccn1)N1CCN(CC(F)F)CC1` yielded a Percent Effect of -4.78%. For `Cc1noc(C(C)C)c1C(=O)N1CCCN(Cc2cscn2)CC1`, the Percent Effect was -7.63%. Work on `CS(=O)(=O)CCNC(=O)C1(c2cccc(Cl)c2)CCCCC1` yielded a Percent Effect of -3.56%. In the case of `CCc1n[nH]c(C2CN(C(=O)c3ccsc3)CCO2)n1` (stereo not drawn), the Percent Effect was 8.54%. Work on `CN(C)C(=O)N1C[C@@H]2CC[C@H](C1)N(C(=O)CCCn1cncn1)C2` yielded a Percent Effect of 0.611%. Work on `CN1CCN(C2CCN(CC(=O)NCC(F)(F)F)CC2)C1=O` yielded a Percent Effect of 10.9%. Compound `CN(C)S(=O)(=O)N1C[C@@H](Oc2ccccn2)[C@H]2OCCC[C@H]21` has a Percent Effect of 3.32%. Work on `Cc1ccc(CC(=O)N2Cc3nccn3CC(CN(C)C)C2)cc1` (stereo not drawn) yielded a Percent Effect of 9.23%. With `COc1cc(CNCc2ccnc(N3CCOCC3)c2)cc(Cl)c1OC` the Percent Effect was 13.4%. For `CC(C)(C)OC(=O)NC(C)(C)c1noc(CN2CCCCC2)n1`, the Percent Effect was -1.61%. For `Cc1cc(CC(=O)NCc2ccnc(OCC(F)(F)F)c2)no1`, the Percent Effect was -4.53%. `Cc1nc(N2CCN(C(=O)C(C)(C)C)CC2)cc(-n2cnc(C)c2C)n1` was tested, and the Percent Effect was 6.33%. In the case of `Cc1ccc(-c2noc(CN3CCOC(Cn4cncn4)C3)n2)cc1` (stereo not drawn), the Percent Effect was 2.63%. `Cc1nc(C)n(CC2CCCN2CC(=O)NCCc2ccccc2)n1` (stereo not drawn) was tested, and the Percent Effect was 4.24%. `Cn1c(C2CC2)nc2c1CCN(CC(=O)Nc1nncs1)C2` was tested, and the Percent Effect was 7.43%. `CCc1csc(C2CCCN(C(=O)C3=NN(CC)C(=O)CC3)C2)n1` (stereo not drawn) was tested, and the Percent Effect was 5.23%. With `Cc1nccc([C@H]2C[C@@H]3CCN(S(=O)(=O)N(C)C)C[C@H]3O2)n1` the Percent Effect was 27.4%. `CO[C@H]1CCN(c2ncccn2)[C@H]1Cc1ccccc1` was tested, and the Percent Effect was 7.23%. With `CNc1cc(N2CCCC2CNCc2ccc(Cl)o2)ncn1` (stereo not drawn) the Percent Effect was 43.1%. `O=C(O)C(c1ccc2c(c1)OCO2)N1CCC(C(=O)N2CCCC2)CC1` (stereo not drawn) was tested, and the Percent Effect was 1.83%. For `COc1ccc(CC(=O)N2CCCCC2Cn2cccn2)cc1OC` (stereo not drawn), the Percent Effect was 0.458%. Compound `COCC(c1cccc(C(F)(F)F)c1)N(C)C(=O)c1cc(C)no1` (stereo not drawn) has a Percent Effect of -2.93%. With `CNS(=O)(=O)CCCN1CCCC1c1cc(C)on1` (stereo not drawn) the Percent Effect was -3.19%. For `Cc1cc(C)n(CC2CCCN2CC(=O)NC2CCOCC2)n1` (stereo not drawn), the Percent Effect was 3.84%. With `Cc1cc(C)n(-c2ccc(CNCc3ccc(OC(C)C)cc3)cn2)n1` the Percent Effect was -0.618%.
